Laboratory results taken from PubChem BioAssay AID1220 (Sanford-Burnham Center for Chemical Genomics, 2008).
Screen size: about 190,000 compounds; about 1,300 (0.68%) were called active. Cut-off read from the data, not from the text of the source: active = inhibition above about 50%; inactive = the rest. Shown is part of a subset that was picked to be rich in actives.

Biological target: Mannose-6-phosphate isomerase (Homo sapiens) (UniProt P34949)
Assay: MPI inhibition at elevated mannose 6-phosphate – biochemical, fluorescence intensity, high mannose 6-phosphate, primary screen (AID 1220)
Conditions: recombinant PMI enzyme, coupled fluorescence intensity; at 20 µM; active compounds read high

Sequence of Mannose-6-phosphate isomerase (Homo sapiens) (P34949 whole entry, looked up): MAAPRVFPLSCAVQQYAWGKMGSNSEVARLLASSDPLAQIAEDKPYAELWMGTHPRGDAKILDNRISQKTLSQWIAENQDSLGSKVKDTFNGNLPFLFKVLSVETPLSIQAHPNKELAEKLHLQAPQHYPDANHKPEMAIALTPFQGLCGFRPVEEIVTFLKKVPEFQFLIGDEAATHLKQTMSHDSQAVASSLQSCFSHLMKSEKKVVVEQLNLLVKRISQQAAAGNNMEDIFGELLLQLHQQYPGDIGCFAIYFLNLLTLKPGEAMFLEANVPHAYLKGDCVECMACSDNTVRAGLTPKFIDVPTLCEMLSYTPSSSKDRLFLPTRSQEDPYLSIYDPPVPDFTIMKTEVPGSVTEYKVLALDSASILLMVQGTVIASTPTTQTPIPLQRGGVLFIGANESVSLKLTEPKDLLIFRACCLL

Row | SMILES | inhibition
1 | Cc1cccc(N=Cc2cc3c(cc2[N+](=O)[O-])OCO3)c1 | 62.2% (active)
2 | CCCCc1ccc(NC(=S)NCCN2CCOCC2)cc1 | -3.3% (inactive)
3 | Cc1cccc(-n2nnc3c(=O)n(CC(=O)Nc4cc(C)on4)cnc32)c1 | -4.2% (inactive)
4 | O=C(NCc1ccc(Cl)cc1)C(=O)NCC(c1cccnc1)N1CCN(c2ccc(F)cc2)CC1 (stereo unspecified) | 2.5% (inactive)
5 | CCNC(=S)Nc1scc(-c2ccccc2)c1C(=O)OCC | 52.2% (active)
6 | COc1cc(OC)nc(Oc2ccccc2C(=O)Oc2cccc(C)c2)n1 | 7% (inactive)
7 | NC(=O)C1=C[C@H](c2ccccc2)C[C@H](OCc2ccc(CO)cc2)O1 | 59.2% (active)
8 | CCS(=O)(=O)NCCc1cc2cc(C)c(C)cc2[nH]c1=O | 0.4% (inactive)
9 | N#CC1=C(N)Oc2cc(O)ccc2C1c1cccs1 (stereo unspecified) | 10.1% (inactive)
10 | O=[N+]([O-])c1ccccc1-c1ccc(C(=S)N2CCCC2)o1 | 18.9% (inactive)
11 | CCOc1cc(NC(=S)NCC2CCCO2)c(OCC)cc1NC(=O)c1ccccc1C (stereo unspecified) | 5.7% (inactive)
12 | Cc1[nH]n(-c2ccccc2)c(=O)c1/C=N/NC(=O)COc1ccccc1[N+](=O)[O-] | 58.1% (active)
13 | CCC1CCCCN1CCNC(=O)C1CCN(S(=O)(=O)c2c(C)noc2C)CC1 (stereo unspecified) | 1.5% (inactive)
14 | CN(c1ccc(OCC(=O)Nc2nc(-c3ccccc3)cs2)cc1)S(=O)(=O)c1ccc(F)cc1 | 8.4% (inactive)
15 | CCOc1ccc(NCCC#N)cc1 | 2.3% (inactive)
16 | CCC/C=N/NC(=O)c1cc(-c2ccccc2)nc2ccccc12 | -2.1% (inactive)
17 | CC(=O)C1=C(C)OC(N)=C(C#N)C1c1ccco1 (stereo unspecified) | 10.4% (inactive)
18 | CCSc1nnc(NC(=O)CCc2ccc(OC)cc2)s1 | 8.9% (inactive)
19 | CCCSc1cc(NCCOC(C)=O)c([N+](=O)[O-])c2nonc12 | 57.6% (active)
20 | CC(C)C1C(C#N)=C(N)Oc2n[nH]c(-c3ccccc3)c21 (stereo unspecified) | 9% (inactive)
21 | CCOC(=O)C(C)Oc1cccc2c(=O)n(CC(=O)Nc3ccc(OCC)cc3)ccc12 (stereo unspecified) | 7.6% (inactive)
22 | Cc1ccc(CSC2=NCCN2C(=O)C2CC2)cc1 | -1.1% (inactive)
23 | Cc1noc(C)c1S(=O)(=O)N1CCC(C(=O)NCCCN2CC(C)CC(C)C2)CC1 (stereo unspecified) | 54.6% (active)
24 | COc1cccc(C2CC(=O)NC3=C2C(=O)CCC3)c1 (stereo unspecified) | -0.9% (inactive)
25 | Oc1ccc(/C=N/NC(=S)Nc2cccnc2)cc1O | 6.3% (inactive)
26 | COC(=O)C1=C(C)N(C)C(=O)NC1c1cc2c(cc1[N+](=O)[O-])OCO2 (stereo unspecified) | 42.7% (inactive)

Row | SMILES | inhibition
27 | COc1ccc(NC(=O)c2ccccc2NC(=O)CSc2ccccc2)cc1 | 2.1% (inactive)
28 | Cc1ccc2nc(N3CCN(c4ccccc4)CC3)c(C=O)c(=O)n2c1 | 50.4% (active)
29 | Cn1c(-c2ccc(F)cc2)cnc1NCc1cc2c(cc1[N+](=O)[O-])OCO2 | 15.7% (inactive)
30 | O=C(/C=C/c1ccco1)c1ccc(O)cc1 | 11.9% (inactive)
31 | O=C(COC(=O)/C=C/c1ccccc1[N+](=O)[O-])NCC(F)(F)F | -8.8% (inactive)
32 | COc1cccc(CNC(=O)CC(NC(C)=O)c2ccccc2)c1 (stereo unspecified) | 1% (inactive)
33 | O=C1c2ccccc2C(=O)N1CCN1CCCCC1 | 2.7% (inactive)
34 | N#CCC1c2ccccc2CCN1C(=O)Nc1cccc(Cl)c1 (stereo unspecified) | 15.2% (inactive)
35 | O=C(Oc1c(CN2CCOCC2)cc(Cl)c2cccnc12)c1cccs1 | 56.4% (active)
36 | O=C(Nc1cccc(N=Cc2cc(Cl)cc(Br)c2O)c1)c1ccco1 | 44.4% (inactive)
37 | N#CCCn1c(C2CCCCC2)nc2ccccc21 | -2.5% (inactive)
38 | CCOC(=O)Cn1c(=O)oc2cc(S(=O)(=O)Nc3ccc(F)cc3)ccc21 | -4.3% (inactive)
39 | CCOC(=O)N1CCc2c(sc3c2C(=O)NC(c2ccccc2)N3)C1 (stereo unspecified) | 60.6% (active)
40 | CN(C)c1ccc(N=Cc2nc(-c3ccccc3)oc2O)cc1 | 31% (inactive)
41 | CCN(CC)S(=O)(=O)c1cccc(NC(=O)c2cc(=O)[nH]c3ccccc23)c1 | 4.5% (inactive)
42 | c1cc2c3c(cccc3c1)C(N1CCCCCC1)=N2 | 12.7% (inactive)
43 | Cc1nnc(NC(=O)CSc2nccn2C)s1 | -2.9% (inactive)
44 | CCOc1ccc(NC(=S)N(CCN2CCOCC2)Cc2cc3cc4c(cc3[nH]c2=O)OCO4)cc1 | 61.3% (active)
45 | CCCN1C(=O)S/C(=C\c2ccc(N3CCOCC3)cc2C)C1=O | 9.4% (inactive)
46 | O=C(CN1CC(=O)Oc2ccccc21)OCC(=O)c1ccccc1 | 11.2% (inactive)
47 | Cc1ccc(C)c(CN2CCNC2=O)c1 | -0.9% (inactive)
48 | O=C(Cc1csc(N2CCOCC2)n1)N/N=C/c1cccc(O)c1 | 6.6% (inactive)
49 | COc1ccc2[nH]c(=O)c(CN(CCO)C(=O)NCc3ccccc3)cc2c1 | 3.9% (inactive)
50 | O=C1ON=C(c2ccccc2)/C1=C/c1ccc(-c2ccccc2[N+](=O)[O-])o1 | -11% (inactive)
51 | CCOc1cc(C(=O)Nc2ccc3c4c(cccc24)C(=O)N3CC)cc(OCC)c1OCC | -4.4% (inactive)
